About 83,000 compounds went through this panel and 20% of them were active in at least one assay; those are over-represented in the sample as a whole.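 Negative percent growth values reflect cell death: -40 means 40% of the cells present at the start died, and -100 means all died.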 A number with no mark means an inactive call. Active and inactive are the calls of the source. How the source made its calls: active means growth percent below 10; inactive means the rest.
Columns and labels:
Assay in all cases: NCI-60 one-dose screen, 48 h (100 = growth as untreated, 0 = no growth, -100 = all killed)
Settings in all cases: 10 µM unless noted
SR leukemia = tested on: SR leukemia
RPMI-8226 leukemia = tested on: RPMI-8226 leukemia
OVCAR-8 ovarian = tested on: OVCAR-8 ovarian
OVCAR-5 ovarian = tested on: OVCAR-5 ovarian
OVCAR-4 ovarian = tested on: OVCAR-4 ovarian
SK-OV-3 ovarian = tested on: SK-OV-3 ovarian
IGROV1 ovarian = tested on: IGROV1 ovarian
OVCAR-3 ovarian = tested on: OVCAR-3 ovarian
NCI/ADR-RES ovarian = tested on: NCI/ADR-RES ovarian
HS 578T breast = tested on: HS 578T breast

Row | Structure (SMILES) | growth (SR leukemia) | growth (RPMI-8226 leukemia) | growth (OVCAR-8 ovarian) | growth (OVCAR-5 ovarian) | growth (OVCAR-4 ovarian) | growth (SK-OV-3 ovarian) | growth (IGROV1 ovarian) | growth (OVCAR-3 ovarian) | growth (NCI/ADR-RES ovarian) | growth (HS 578T breast)
1 | Cc1ccc2[nH]c(=O)c3c(c2c1)Oc1ncn2nc(-c4ccco4)nc2c1C3c1ccc(Cl)cc1 (stereo not given) | 106% | 101% | 93.4% | 98.2% | 87.9% | -90.5% (active) | 98% | 111% | 94.9% | 
2 | COc1ccc(OC)c(/C=C2\Oc3cc(OCCCN4CCCC4)ccc3C2=O)c1 | -22.8% (active) | 77.7% | 78.1% | 82.1% | 86.7% | 110% | 84.2% | 91% | 80.3% | 
3 | CCOC(=O)c1c(NS(=O)(=O)c2ccc(C)cc2)sc2c1CCC1(C2)OCCO1 | 94.3% | 86.7% | 95.7% | 88.8% | 91.4% | 90.1% | 109% | 103% | 98% | 81.3%
4 | COc1cc(/C=C/c2cc(/C=C/c3ccc(O)c(OC)c3)n(C(N)=O)n2)ccc1O | -3.77% (active) | -44% (active) | -6.69% (active) | -30.7% (active) | -6.24% (active) |  | 1.18% (active) | -72.7% (active) | 7.68% (active) | -11.3% (active)
5 | COc1ccc(-c2ccc(-c3ccc(C(=N)N)cn3)s2)cc1OC | 63.1% | 89% | 102% | 103% | 96.1% |  | 101% | 109% | 108% | 97.2%
6 | O=S(=O)(c1ccc(OCCO)cc1)c1ccc(OCCO)cc1 | 99.4% | 81% | 102% | 101% | 111% | 118% | 87.5% |  | 103% | 
7 | Clc1cc(Cl)c2nc(-c3ccc(-c4ccc(/C=N/NC5=NCCN5)cc4)s3)cn2c1 | 11.2% | 37.6% | 97.9% | 104% | 85.6% |  | 84.3% | 97.9% | 97.7% | 86.6%
8 | NC(=S)N/N=C1\CCCC(C(F)(F)F)C1 (stereo not given) | 78.7% | 71.1% | 84.5% | 103% | 97.7% | 108% | 13.7% |  | 87.7% | 111%
9 | COc1cc(/C=C/C(=O)c2cccc(-n3cc(-c4cc(OC)c(OC)c(OC)c4)[nH]c3=O)c2)cc(OC)c1OC | -12.7% (active) | -46.4% (active) | 6.44% (active) | 28.4% | 23.2% | 49.6% |  | -39% (active) | 10.5% | 62.4%
10 | ClC(Cl)c1nc(-c2ccccc2)nc2cc(-c3ccccc3)nn12 | 90.7% | 17.3% | 81.3% | 121% | 63.4% |  | 67% | -9.5% (active) | 54.6% | 63%

— PubChem BioAssay (NCI)
